In PubChem BioAssay (NCI):
Compounds without any hit were thinned out: in the full panel of roughly 83,000, 20% have a hit.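 Each cell line was grown in a 96-well plate and treated with one concentration of compound for 48 hours. Values below 10 were considered active.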

Key:
Experiment in all cases: NCI-60 one-dose screen, 48 h (100 = growth as untreated, 0 = no growth, -100 = all killed)
Settings in all cases: 10 µM unless noted
SK-MEL-2 melanoma = tested on: SK-MEL-2 melanoma
EKVX NSCLC = tested on: EKVX NSCLC
SN12C renal = tested on: SN12C renal
UO-31 renal = tested on: UO-31 renal
TK-10 renal = tested on: TK-10 renal
ACHN renal = tested on: ACHN renal
A498 renal = tested on: A498 renal
CCRF-CEM leukemia = tested on: CCRF-CEM leukemia
MOLT-4 leukemia = tested on: MOLT-4 leukemia
CAKI-1 renal = tested on: CAKI-1 renal

Measured: growth

O=C1C(Cl)=C(NCCCN2CCOCC2)C(=O)c2ccccc21
inactive: SK-MEL-2 melanoma 104% | EKVX NSCLC 112% | SN12C renal 82.8% | UO-31 renal 61% | TK-10 renal 131% | ACHN renal 108% | A498 renal 110% | CCRF-CEM leukemia 90.9% | MOLT-4 leukemia 88.4%

CCCCCCCC/C=C\CCCCCCCCOc1cccc(CC(=O)NCC[N+]2(C)CCCC2)c1
inactive: SK-MEL-2 melanoma 107% | EKVX NSCLC 89.4% | SN12C renal 53% | UO-31 renal 94.1% | TK-10 renal 84.7% | ACHN renal 99% | CAKI-1 renal 78.1% | CCRF-CEM leukemia 51.6% | MOLT-4 leukemia 80.3%

CCOC(=O)c1cnn(CC(O)c2ccc(F)cc2)c1NC(=O)Nc1ccccc1F (stereo unspecified)
inactive: SK-MEL-2 melanoma 111% | EKVX NSCLC 101% | SN12C renal 106% | UO-31 renal 71.5% | TK-10 renal 103% | ACHN renal 98.3% | CAKI-1 renal 83.7% | CCRF-CEM leukemia 96.9% | MOLT-4 leukemia 91.8%

Nc1nc(-c2ccnc(Cl)c2)nn1-c1nc2ccccc2s1
inactive: SK-MEL-2 melanoma 108% | EKVX NSCLC 96.5% | SN12C renal 101% | UO-31 renal 87% | ACHN renal 96.9% | CAKI-1 renal 95% | A498 renal 96.2% | CCRF-CEM leukemia 101% | MOLT-4 leukemia 119%
